Data on twelve compounds can be found in PubChem BioAssay (NCI).

SMILES strings stand for the structures. About 83,000 compounds went through this panel and 20% of them were active in at least one assay; those are over-represented in the sample as a whole.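 Percent growth is the endpoint: 0 to 100 indicates growth inhibition (40 means 60% inhibition), 0 means no net growth, and negative values indicate cell death.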 Unmarked numbers belong to inactive results. Activity calls are given as the source filed them. How the source made its calls: active means growth percent below 10; inactive means the rest.

Common to all, as to assay: NCI-60 one-dose screen, 48 h (100 = growth as untreated, 0 = no growth, -100 = all killed)
One assay deals with RPMI-8226 leukemia. Particulars: 10 µM.
The subject of a further assay is OVCAR-8 ovarian. Particulars: 10 µM.
In a further assay the test system is OVCAR-5 ovarian. Particulars: 10 µM.
The next assay concerns OVCAR-4 ovarian. The following applies: 10 µM.
In the next assay the test system is SK-OV-3 ovarian. The following applies: 10 µM.
A further assay concerns IGROV1 ovarian. Particulars: 10 µM.
A further assay concerns OVCAR-3 ovarian. Particulars: 10 µM.
A further assay has as its system HS 578T breast. The following applies: 10 µM.
In a further assay the test system is NCI/ADR-RES ovarian. The following applies: 10 µM.
A further assay has as its system T-47D breast. Particulars: 10 µM.
Another assay concerns BT-549 breast. Particulars: 10 µM.
In a further assay the test system is MDA-MB-435 melanoma. The following applies: 10 µM.
For the next assay, the system named is SW-620 colon. The following applies: 10 µM.
Another assay relates to MCF7 breast. Particulars: 10 µM unless noted.
Another assay relates to HCT-116 colon. The following applies: 10 µM.
A further assay deals with HCC-2998 colon. The following applies: 10 µM.
In the next assay the test system is SR leukemia. The following applies: 10 µM.
Another assay concerns KM12 colon. Particulars: 10 µM.

Turning to `Nc1ccc(N=Nc2ccc(S(=O)(=O)O)cc2)c2ccccc12`, the growth in the assay with RPMI-8226 leukemia is 98%; in the assay on OVCAR-8 ovarian it was 103%; in the assay on OVCAR-5 ovarian it was 106%; in the assay on OVCAR-4 ovarian, 103%; in the assay on SK-OV-3 ovarian it was 72.2%; with IGROV1 ovarian, 94.1%. Moreover, the growth is 99% with OVCAR-3 ovarian; 96.6% with HS 578T breast; 97.3% with NCI/ADR-RES ovarian; 57.3% in the assay on T-47D breast; 102% with BT-549 breast; 98.6% in the assay with MDA-MB-435 melanoma. The growth in the assay on SW-620 colon was 88.7%; in the assay on MCF7 breast, 91.4%; in the assay with HCT-116 colon, 89%; with HCC-2998 colon, 88.3%.
Take `Cc1c(C(=O)O)c(=O)n(-c2ccccc2)n1C`: the growth was 123% with SR leukemia; 103% in the assay on OVCAR-8 ovarian; 110% with OVCAR-5 ovarian; 107% with SK-OV-3 ovarian; 117% with IGROV1 ovarian; 141% in the assay on OVCAR-3 ovarian. Besides, the growth in the assay with NCI/ADR-RES ovarian was 101%; in the assay on T-47D breast, 98.8%; with BT-549 breast it was 114%; in the assay on MDA-MB-435 melanoma, 107%; in the assay on MCF7 breast, 112%; in the assay on HCT-116 colon, 113%. For the same compound, the growth in the assay with HCC-2998 colon was 106%; in the assay with KM12 colon, 120%.
Regarding `CCCC[P+](c1ccccc1)(c1ccccc1)c1ccccc1`, the growth with SR leukemia is 41.2%; with OVCAR-8 ovarian it was 43.4%; with OVCAR-5 ovarian, 62.6%; in the assay on SK-OV-3 ovarian, 87.2%; in the assay on IGROV1 ovarian, 49.1%; in the assay with OVCAR-3 ovarian, 43.5%. Moreover, the growth is 80.2% in the assay on HS 578T breast; 106% in the assay on NCI/ADR-RES ovarian; 26.5% in the assay with T-47D breast; 64.5% in the assay with SW-620 colon; 24.1% in the assay with MCF7 breast; 39.2% in the assay on HCT-116 colon. Besides, the growth with HCC-2998 colon is 32.2%; in the assay with KM12 colon, 23.2%.
Turning to `CC(CN1CCCCC1)NC(=O)c1scnc1-c1ccccc1` (stereo not given), the growth in the assay on RPMI-8226 leukemia is 101%; in the assay on OVCAR-8 ovarian it was 100%; in the assay on OVCAR-5 ovarian it was 118%; in the assay with OVCAR-4 ovarian it was 108%; with SK-OV-3 ovarian it was 103%; in the assay with IGROV1 ovarian, 105%. For the same compound, the growth in the assay on OVCAR-3 ovarian is 112%; with HS 578T breast it was 195%; in the assay on NCI/ADR-RES ovarian it was 99.4%; in the assay with T-47D breast, 98.7%; with BT-549 breast, 101%; in the assay with MDA-MB-435 melanoma it was 101%. Moreover, the growth in the assay on SW-620 colon was 106%; in the assay on MCF7 breast, 103%; with HCT-116 colon, 93.8%; in the assay with HCC-2998 colon, 96.8%.
`CC(=O)OCC1CCCO1` (stereo not given): the growth in the assay with RPMI-8226 leukemia was 119%; in the assay on OVCAR-8 ovarian, 110%; in the assay on OVCAR-5 ovarian, 110%; in the assay on OVCAR-4 ovarian, 102%; in the assay on SK-OV-3 ovarian it was 92%; with IGROV1 ovarian it was 113%. Further, the growth with OVCAR-3 ovarian is 114%; with HS 578T breast it was 94.2%; in the assay on NCI/ADR-RES ovarian, 105%; in the assay with T-47D breast, 93.1%; with BT-549 breast it was 107%; with MDA-MB-435 melanoma, 100%. Besides, the growth was 87.3% in the assay on SW-620 colon; 94.2% in the assay on MCF7 breast; 105% with HCT-116 colon; 84.8% in the assay on HCC-2998 colon; 102% in the assay on KM12 colon.
In the case of `O=C(Cc1ccc(OCc2ccccc2)cc1)NCc1ccc2c(c1)OCO2`, the growth in the assay with RPMI-8226 leukemia is 67.7%; with OVCAR-8 ovarian, 91.1%; with OVCAR-5 ovarian, 110%; in the assay with OVCAR-4 ovarian, 107%; in the assay with SK-OV-3 ovarian it was 82.4%; with IGROV1 ovarian it was 60.4%. The growth was 58.9% in the assay with OVCAR-3 ovarian; 69.8% in the assay on HS 578T breast; 47.8% in the assay with NCI/ADR-RES ovarian; 86.2% with T-47D breast; 56.1% with BT-549 breast; -42.4% (active) in the assay on MDA-MB-435 melanoma. Besides, the growth is 28.1% in the assay with SW-620 colon; 44.5% in the assay on MCF7 breast; 40.4% in the assay with HCT-116 colon; 77.2% with HCC-2998 colon; 33.1% in the assay on KM12 colon.
As for `COc1cc(CCN=Cc2ccccc2O)c([N+](=O)[O-])cc1OC`, the growth with RPMI-8226 leukemia was 105%; with OVCAR-8 ovarian, 107%; in the assay on OVCAR-5 ovarian, 101%; in the assay with OVCAR-4 ovarian it was 120%; with SK-OV-3 ovarian, 108%; in the assay on IGROV1 ovarian, 96.5%. Also, the growth in the assay with OVCAR-3 ovarian is 101%; in the assay on HS 578T breast, 114%; in the assay with NCI/ADR-RES ovarian, 103%; in the assay on T-47D breast it was 97.9%; with BT-549 breast, 91.2%; in the assay on MDA-MB-435 melanoma it was 110%. In addition, the growth in the assay with SW-620 colon is 104%; in the assay on MCF7 breast it was 104%; in the assay on HCT-116 colon it was 95%; in the assay on HCC-2998 colon, 101%; in the assay with KM12 colon, 107%.
For `C[N+](C)=c1ccc2nc3c(cc(Nc4ccccc4)c4ccccc43)oc-2c1`, the growth is 31.7% in the assay on RPMI-8226 leukemia; 54.4% with OVCAR-8 ovarian; 80.7% in the assay on OVCAR-5 ovarian; 21.3% in the assay on OVCAR-4 ovarian; 65.3% in the assay on SK-OV-3 ovarian; 67.3% in the assay with IGROV1 ovarian. The growth in the assay with OVCAR-3 ovarian was -28.6% (active); with HS 578T breast it was 63.6%; with NCI/ADR-RES ovarian it was 57.3%; in the assay on T-47D breast, 31.8%; in the assay on BT-549 breast, 41.7%; in the assay with MDA-MB-435 melanoma, 53.5%. For the same compound, the growth is 56% with SW-620 colon; 32.5% with MCF7 breast; 47.1% in the assay with HCT-116 colon; 75.6% in the assay on HCC-2998 colon; 62.5% in the assay with KM12 colon.
For `COc1cccc(COC(=O)Nc2ccccc2)c1OC`, the growth in the assay with RPMI-8226 leukemia was 90.1%; in the assay with OVCAR-8 ovarian it was 96.9%; in the assay on OVCAR-5 ovarian, 105%; in the assay on OVCAR-4 ovarian it was 117%; in the assay with SK-OV-3 ovarian, 111%; in the assay with IGROV1 ovarian it was 101%. Also, the growth in the assay on OVCAR-3 ovarian is 111%; with HS 578T breast, 115%; with NCI/ADR-RES ovarian it was 105%; with T-47D breast, 93.1%; with BT-549 breast, 107%; with MDA-MB-435 melanoma it was 91.7%. Moreover, the growth is 114% with SW-620 colon; 97.6% with MCF7 breast; 104% with HCT-116 colon; 102% in the assay with HCC-2998 colon; 106% in the assay on KM12 colon.
`C1CNC(C2=NCCN2)=N1`: the growth with RPMI-8226 leukemia is 109%; with OVCAR-8 ovarian it was 102%; in the assay with OVCAR-5 ovarian, 105%; in the assay on OVCAR-4 ovarian, 105%; in the assay with SK-OV-3 ovarian, 104%; with IGROV1 ovarian, 107%. Moreover, the growth was 94.2% with OVCAR-3 ovarian; 101% in the assay on HS 578T breast; 108% with NCI/ADR-RES ovarian; 101% in the assay on T-47D breast; 111% with BT-549 breast; 93.4% in the assay with MDA-MB-435 melanoma. Besides, the growth with SW-620 colon was 100%; with MCF7 breast it was 98.7%; in the assay on HCT-116 colon, 96.7%; in the assay on HCC-2998 colon it was 92.3%; in the assay on KM12 colon, 95.4%.
With `NC(=O)NC(=O)c1ccc(Cl)cc1`, the growth was 88.9% with SR leukemia; 106% in the assay on OVCAR-8 ovarian; 113% with OVCAR-5 ovarian; 103% in the assay with SK-OV-3 ovarian; 92.6% in the assay on IGROV1 ovarian; 125% in the assay with OVCAR-3 ovarian. Also, the growth with HS 578T breast is 97.9%; in the assay on NCI/ADR-RES ovarian, 107%; in the assay on T-47D breast it was 96.9%; with BT-549 breast, 99.4%; with MDA-MB-435 melanoma it was 102%; with SW-620 colon, 102%. Also, the growth in the assay with MCF7 breast was 95.4%; in the assay with HCT-116 colon, 87.9%; with HCC-2998 colon it was 111%; with KM12 colon, 110%.
`O=C(O)/C=C/C(=O)NCc1ccccc1`: the growth was 94.7% with RPMI-8226 leukemia; 108% in the assay with OVCAR-8 ovarian; 107% in the assay on OVCAR-5 ovarian; 107% in the assay on OVCAR-4 ovarian; 112% in the assay on SK-OV-3 ovarian; 98.4% in the assay on IGROV1 ovarian. Also, the growth was 109% in the assay on OVCAR-3 ovarian; 113% with HS 578T breast; 102% with NCI/ADR-RES ovarian; 98.5% with T-47D breast; 104% in the assay with BT-549 breast; 101% with MDA-MB-435 melanoma. The growth in the assay with SW-620 colon is 109%; in the assay with MCF7 breast it was 91.9%; in the assay on HCT-116 colon it was 106%; with HCC-2998 colon it was 95.7%; in the assay on KM12 colon, 104%.
